The entries come from a sample that favours hits as a whole.
nsP2pro primary – blocks chikungunya virus nsP2 protease peptide cleavage | Q8JUX6 | FRET peptide cleavage, nsP2pro, fluorescence 1 h | Potency, µM (top dose mostly 24.9 µM), for the others: at the top dose activity change, negative = inhibition, hits mostly inhibitors | 1.1% of 31,000 active | AID 1964107; further: nearly all actives have a fitted effect of over 60% in size
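Enzyme 150 nM, substrate 2.5 uM (both final); Tris-HCl 10 mM pH 8.0 + 0.01% Tween 20; cpd up to 25 uM, 7 pts; 15 min preinc., 1 h RT; fluorescence ex 525/em 598.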
nsP2 cell sec – secondary cell-based test for CHIKV nsP2 protease inhibitors; 10% of 450 active; Potency, µM (doses to about 51.1 µM), for inactives: top-dose activity change, negative = inhibition, usual class: inhibitors; AID 1964100; shares compounds with nsP2pro primary; cell-based CHIKV nsP2 protease reporter assay; further: nearly all actives have a fitted effect of over 70% in size
NSP2 full ctr – full-length CHIKV NSP2 protease inhibition, selectivity; shares compounds with nsP2pro primary; Full-length CHIKV NSP2 protease enzymatic counterscreen; Potency, µM (titrated, usually from 50.7 µM), without a hit: at the top dose activity change, negative = inhibition, most hits filed as inhibitors; 39% of 410 active; AID 1964101; further: nearly all actives have a fitted effect of over 65% in size
Furin counterscr – human furin inhibition, counterscreen for nsP2pro inhibitors | shares compounds with nsP2pro primary | 6% of 410 active | Potency, µM (series often up to 50.6 µM), for the others: at the highest dose activity change, negative = inhibition, most hits filed as inhibitors | Recombinant human furin enzymatic counterscreen, fluorogenic substrate
nsP2 NS23 pep – selectivity test for CHIKV nsP2 protease inhibitors: endogenous NS2/3 peptide | shares compounds with nsP2pro primary | AID 1964103 | Potency, µM (series often up to 51 µM), for the others: at the top dose activity change, negative = inhibition, usual class: inhibitors | 34% of 410 active | Purified CHIKV nsP2 protease, endogenous NS2/3 peptide cleavage; further: nearly all actives have a fitted effect of over 55% in size
Papain counter – inhibits papain in a CHIKV nsP2 protease selectivity counterscreen; shares compounds with nsP2pro primary; AID 1964104; Potency, µM (titrated, usually from 51 µM), without a hit: at the top dose activity change, negative = inhibition, most hits filed as inhibitors; 5% of 410 active; purified papain protease activity, enzymatic inhibition
nsP2pro conf qHTS – confirmation of CHIKV nsP2 protease inhibitors; shares compounds with nsP2pro primary; CHIKV nsP2 protease enzymatic activity, qHTS; Potency, µM (series often up to 25.5 µM), for inactives: top-dose activity change, negative = inhibition, usual class: inhibitors; 43% of 410 active; AID 1964105; further: nearly all actives have a fitted effect of over 75% in size
HCV NS3 4A cs – inhibits HCV NS3/4A protease in an nsP2pro selectivity counterscreen; AID 1964106; 20% of 410 active; shares compounds with nsP2pro primary; Potency, µM (doses to about 50.9 µM), actives largely listed as inhibitors; HCV NS3/4A protease biochemical counterscreen; further: nearly all actives have a fitted effect of over 55% in size
Numbers without * were called inactive; i = inactive; ? = inconclusive; [ ] = remark or other dose. The call rests on the fitted dose curve. On the % scale 0 is the no-effect control and ±100 the full control effect; potency means the concentration at half of the fitted maximal effect.

SMILES	nsP2pro primary	others
O=C(Nc1ccc(S(=O)(=O)Nc2nccs2)cc1)c1ccc2ccccc2c1	i
COc1ccc(S(=O)(=O)Nc2ccc3n(c2=O)C[C@H]2C[C@@H]3CN(C(=O)c3ccccn3)C2)cc1	-29%
C=C(C)[C@@H]1CC[C@]2(C)CC[C@]3(C)[C@H](CC[C@@H]4[C@@]5(C)CC[C@H](O)C(C)(C)[C@@H]5CC[C@]43C)[C@@H]12	-22%[10 µM]
O=C(Nc1ccc(N2CCC(N3CCCCC3)CC2)c(C(=O)O)c1)c1ccc(Br)cc1	34%
Cc1noc(-c2sc3c(c2-c2nc4ccccc4s2)CCNC3)n1	-4%
c1ccc(COc2cccc(-c3nc4ccccc4s3)c2)cc1	-3%
CC(=O)Nc1ccc(NC(=O)CCC(=O)c2ccc(C)cc2)cc1	-7%
O=C(CCl)N1CCC2(CC1)CC(c1cccc(C(F)(F)F)c1)=NO2	-9%[39.2 µM]
C=C1C(=O)O[C@@H]2CC(C)=C([C@@H](C)CCCO)[C@@H](OC(=O)C(C)C)[C@H]12	48%
Cc1csc(CNc2ncnc3ccc(-c4ccc(C(=O)O)o4)cc23)n1	-11%
O=C(Nc1ccccc1)N1CCC(OCc2noc(C3CCCO3)n2)CC1 (stereo not drawn)	i
O=C(CCC1CCCC1)NCc1nnc2cc(-c3nc(C4CC4)no3)ccn12	i
c1nc(OCc2cnc[nH]2)c2cc(-c3ccc4c(c3)OCO4)ccc2n1	i
FC(F)(F)c1cccc(N2CCN(C(=S)Nc3nccc4cccnc34)CC2)c1	i
O=C1COc2c(CCNCCN(C(=O)CCNCCc3ccc(Cl)c(Cl)c3)C3CCCCC3)ccc(O)c2N1	47%
Cc1sc(NC(=O)Cc2ccc3c(c2)OCO3)nc1-c1ccc2c(c1)CCN2C	-13%
Cc1cccc(NC(=O)CSc2nc3ccccc3nc2N2CCC(C)CC2)c1	-15%
CC(=O)c1ccc(N2CCN(S(=O)(=O)c3cc4c(cc3Cl)NC(=O)C4)CC2)cc1	i
CN1CCC[C@@H]1Cc1c[nH]c2ccc(CCS(=O)(=O)c3ccccc3)cc12	-10%
COc1cc2nc(N3CCN(C(=O)c4ccco4)C4CCCCC43)nc(N)c2cc1OC (stereo not drawn)	-16%
CCCCCCCCCCCCNCCNCCNCC(=O)O	24%[10 µM]
O=C(O)CNC(=O)c1c(=O)cc(CCc2ccccc2)n2[nH]cnc12	52%
O=C(NCC(c1cccnc1)N1CCc2ccccc2C1)c1ccc(F)c(F)c1 (stereo not drawn)	?	nsP2 cell sec=-12%
CCCC(=O)N1CCC(N2C(=O)N(Cc3cccnc3)CC23CCOC3)CC1 (stereo not drawn)	1%
CC1=CC(=O)CC2C1(O)CCC(C)C21CC(c2ccoc2)OC1=O (stereo not drawn)	33%
SMILES	nsP2pro primary	others
Cc1ccc(CNC(=O)c2cc3sccc3n2Cc2ccc(F)cc2)cc1	14%
Cc1ccc(C)c(SC2CS(=O)(=O)c3ccccc32)c1 (stereo not drawn)	-3%
Fc1ccc(Nc2cc(-c3ccccc3)nc(-c3ccncc3)n2)cc1F	-12%
O=C(O)C(Cl)Cl	1%
CC(O)c1ccc(-c2ccc3ncnc(NCc4nccs4)c3c2)o1 (stereo not drawn)	10µM*	nsP2 cell sec=?;NSP2 full ctr=12µM*;Furin counterscr=-20%;nsP2 NS23 pep=23µM*;Papain counter=41%;nsP2pro conf qHTS=-53%;HCV NS3 4A cs=12µM*
C[C@]12CCC[C@](C)(C(=O)O)C1CCC13C=C(CO)C(CCC12)C3 (stereo partly drawn)	-8%
C=C1C(=O)OC2/C=C(/C)C3=CC(=O)C(C)(CC(OC(=O)/C(C)=C/COC(C)=O)C12)O3 (stereo not drawn)	-6%[10 µM]
C=C1C[C@H]2[C@@H]3CCC4=CC(=O)CC[C@@H]4[C@H]3CC[C@]2(C)[C@@]1(OC(C)=O)C(C)=O	-13%
O=C(NCC(F)(F)F)c1cc(C2CCN(C(=O)c3cc(-c4ccco4)[nH]n3)CC2)[nH]n1	1.1µM*	nsP2 cell sec=-12%
CSCCNc1nc(SCCC(F)(F)F)nc2c1ncn2[C@@H]1O[C@H](COP(=O)(O)OP(=O)(O)C(Cl)(Cl)P(=O)(O)O)[C@@H](O)[C@H]1O	13%
Cc1cccc(N2CCN(C(=O)c3ccc(NC(=O)c4nsc5ccccc45)cc3)CC2C)c1 (stereo not drawn)	3%
CCN1CCC(=C2c3ccccc3CCc3ccccc32)C1C (stereo not drawn)	-12%
Nc1nc2c(s1)CCN(Cc1ccc(Cl)cc1)CC2	8.8µM*	nsP2 cell sec=105%;NSP2 full ctr=4%;Furin counterscr=7%;nsP2 NS23 pep=-17%;Papain counter=-12%;nsP2pro conf qHTS=?;HCV NS3 4A cs=i
Cc1cccc2c3c(ccc12)C1=C(C(=O)C3=O)[C@@H](C)CO1	?	nsP2 cell sec=-15%;NSP2 full ctr=10µM*;Furin counterscr=-16%;nsP2 NS23 pep=?;Papain counter=?;nsP2pro conf qHTS=10µM*;HCV NS3 4A cs=i
Oc1cccc(O)c1O	8.8µM*	nsP2 cell sec=-19%;NSP2 full ctr=15µM*;Furin counterscr=-15%;nsP2 NS23 pep=8.2µM*;Papain counter=-12%;nsP2pro conf qHTS=1.8µM*;HCV NS3 4A cs=3.3µM*
Fc1cc(-c2nc(Nc3ccc(F)c(F)c3)c3ccccc3n2)ccn1	i
CC(C)=C1C[C@@]2(C)C(=CC1=O)CC[C@@H](OC(=O)/C(C)=C/CO)[C@@H]2C	1%
CNc1cc(C2CC(NC(=O)COc3ccc(Cl)cc3C)C2)nc(N)n1 (stereo not drawn)	-27%
C[C@@H](Oc1cc(-n2cnc3ccc(OC4CCN(C)CC4)cc32)sc1C(N)=O)c1ccccc1C(F)(F)F	199%
